# Bioassay records from PubChem.
# D1 antagonist = Antagonist of Human D 1 Dopamine Receptor: qHTS. HEK293 TREx D1 cells, calcium flux, dopamine EC80; active compounds read low. activity change, negative = inhibition, % at 10 µM. D(1A) dopamine receptor (Homo sapiens), P21728. AID 504652, 2011. 360,000 compounds, 3.2% hits; in the data active = activity change below about -30%; note: % is set by controls: 0 for no effect and ±100 for the full control effect
#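 Antagonism measured as reduced calcium response to an EC80 dopamine addition following 180 s compound pre-read; cells were inducible HEK293 Trex D1 plated overnight at 30 C, read kinetically at 1 cycle/sec.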
# D1 ag = Allosteric Agonists of the Human D1 Dopamine Receptor: qHTS. 360,000 compounds, 1% hits. HEK293 T-REx D1 cells, calcium flux, agonist mode. activation, % at 2 µM. D(1A) dopamine receptor (Homo sapiens), P21728; note: 0% is about no effect
#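 Tetracycline-induced HEK293 TREx D1 cells, force-coupled to calcium signalling, were dye-loaded with a no-wash calcium kit. Compound was pin-added after a 10 s baseline. Fluorescence was read kinetically at 1 cycle/s for 180 s, with calcium rises flagged as agonism.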
# D1 PAM = Potentiators of Human D1 Dopamine Receptor: qHTS; D(1A) dopamine receptor (Homo sapiens), P21728; potentiation, % at 10 µM; HEK293 TREx D1 cells, calcium flux, dopamine EC20 potentiation; AID 504651, 2011; 360,000 compounds, 0.036% hits; in the data active = potentiation above about 30%; note: 0% is about no effect
# TRHR agonist = qHTS for Small Molecule Agonists and Allosteric Enhancers of Human TRH Receptor: Primary Screen for Agonists | Thyrotropin-releasing hormone receptor (Homo sapiens), P34981 | TRHR cells, calcium flux fluo-8, FDSS agonist mode | activation, % at 2 µM | 360,000 compounds, 0.18% hits | AID 493084, 2011; note: 0% is about no effect
#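 Steps: seed TRHR cells overnight; add fluo-8 no-wash Ca dye, RT 30 min–1.5 h; record 10 s baseline; pin-transfer compounds; monitor fluorescence 1 cycle/s for the agonist window. Calcium increases flag candidate agonists.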
# TRHR enhancer = qHTS for Small Molecule Agonists and Allosteric Enhancers of Human TRH Receptor: Primary Screen for Enhancers; 360,000 compounds, 0.66% hits; enhancement, % at 2 µM; TRHR cells, fluo-8 calcium fluorescence, EC20 TRH enhancement; Thyrotropin-releasing hormone receptor (Homo sapiens), P34981; AID 493056, 2011; in the data active = enhancement above about 30%; note: 0% is about no effect
#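 TRHR-expressing cells loaded with fluo-8 calcium dye were read kinetically (ex 480/em 530) during compound addition, then stimulated with an EC20 of TRH (10 nM final). Enhancement of the Gq-mediated intracellular calcium response was scored.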
# Active calls of the source: *. Rows were chosen to be rich in hits. Some 4.6% of all compounds tested hit in one or more screens of this group. Cut-off read from the data, not from the text of the source, unless noted: active = activation above about 30%; inactive = the rest.
SMILES,D1 antagonist,D1 ag,D1 PAM,TRHR agonist,TRHR enhancer
CC(CC(=O)Nc1cccc(S(=O)(=O)N2CCCCC2)c1)c1ccccc1 (stereo unspecified),-5,10,-1,1,-9
COc1ccc(CC(=O)Nc2c3c(nn2-c2cccc(C)c2C)CS(=O)(=O)C3)cc1,9,4,-5,-1,-1
N#Cc1c([N+](=O)[O-])cc([N+](=O)[O-])cc1S(=O)(=O)Cc1ccccc1,-35*,2,-4,-2,-11
CC(C)/C=C/C(=O)N1CCCC(N2CCN(c3ccccc3F)CC2)C1 (stereo unspecified),-46*,1,-5,-1,-5
O=C(NNC(=O)c1ccc([N+](=O)[O-])cc1)NC1CCCCC1,4,1,-1,0,-6
